SENP8 block-1: inhibitors of human SENP8 protease; Q96LD8; recombinant SENP8, Nedd8 substrate fluorescence; inhibition, % at 20 µM; actives 0.64% (n = 360,000); AID 602440; in the data active = inhibition mostly above about 40%, no sharp cut-off; inactive = mostly below about 27%
Target sequence (Q96LD8 whole entry, looked up): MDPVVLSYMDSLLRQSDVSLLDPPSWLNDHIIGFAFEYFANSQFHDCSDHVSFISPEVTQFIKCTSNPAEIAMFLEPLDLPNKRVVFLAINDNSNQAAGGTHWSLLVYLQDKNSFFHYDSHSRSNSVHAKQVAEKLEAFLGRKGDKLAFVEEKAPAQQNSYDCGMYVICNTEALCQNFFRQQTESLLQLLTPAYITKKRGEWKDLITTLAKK
SENP8 block-2: blocks the human protease SENP8; Q96LD8; purified SENP8, Z-RLRGG-aminoluciferin cleavage, luminescence; inhibition, % at 10 µM; actives 1.2% (n = 330,000); AID 2540; in the data active = inhibition above about 50%
SENP6 inh: blocks the human protease SENP6 | Q9GZR1 | Recombinant SENP6 catalytic domain, aminoluciferin luminescence | inhibition, % at 10 µM | actives 1.8% (n = 330,000) | AID 2599;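 active = inhibition above about 50% at the single tested dose, limit read from the data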;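 also: plate controls were DMSO wells with enzyme for no effect and DMSO wells lacking enzyme for full effect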
AHR act: activates the human aryl hydrocarbon receptor; AHR-responsive luciferase reporter cells, luminescence; activation, % at 5 µM; actives 2.5% (n = 320,000); AID 2796; in the data active = activation above about 47%;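 also: 0% = vehicle wells and 100% = reference agonist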
SENP7 block: inhibitors of human SENP7 protease; recombinant SENP7, Z-RLRGG-aminoluciferin luminescence, 40 min; inhibition, % at 5 µM; AID 434973; actives 1.5% (n = 330,000);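 active = inhibition above about 50% at the single test dose, limit read from the data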;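 also: plate controls were DMSO with enzyme for no effect and no enzyme buffer wells for full effect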
Target sequence (Q9BQF6 706-1050 limits assumed): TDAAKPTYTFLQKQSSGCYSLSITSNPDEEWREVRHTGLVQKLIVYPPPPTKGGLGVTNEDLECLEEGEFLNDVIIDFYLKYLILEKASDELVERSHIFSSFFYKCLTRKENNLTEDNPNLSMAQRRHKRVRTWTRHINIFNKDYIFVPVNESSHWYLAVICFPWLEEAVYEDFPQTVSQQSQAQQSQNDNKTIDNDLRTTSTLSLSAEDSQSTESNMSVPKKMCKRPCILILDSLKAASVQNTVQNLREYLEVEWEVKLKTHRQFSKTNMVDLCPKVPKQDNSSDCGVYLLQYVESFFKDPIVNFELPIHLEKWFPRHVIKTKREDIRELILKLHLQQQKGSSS
EBI2 block: blocks human EBI2 receptor beta-arrestin signaling; P32249; inhibition, % at 5 µM; actives 0.81% (n = 360,000); EBI2 beta-arrestin recruitment, luminescence, 7a,25-OHC stimulated; in the data active = inhibition above about 38%;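 also: enzyme fragment complementation signal reports receptor beta-arrestin coupling in cells; 0% = agonist plus DMSO wells and 100% = wells without agonist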
SENP8 confirm: confirmation of human SENP8 protease inhibitors; shares compounds with SENP7 block; Recombinant SENP8, Z-RLRGG-aminoluciferin luminescence, 60 min; inhibition, % at 12.5 µM; actives 40% (n = 6,200); AID 488912;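 active = mean inhibition across replicates above about 50%, limit read from the data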
SENP6 conf: human SENP6 inhibition, confirmed | shares compounds with SENP7 block | recombinant SENP6, Z-RLRGG-aminoluciferin luminescence | inhibition, % at 12.5 µM | actives 58% (n = 6,200)
SENP7 conf: human SENP7 inhibition, confirmed; inhibition, % at 12.5 µM; recombinant SENP7, Z-RLRGG-aminoluciferin luminescence, 40 min; shares compounds with SENP7 block; actives 69% (n = 6,200)
Casp3 SENP sel: caspase-3 inhibition (SENP selectivity assay) | inhibition, % at 12.5 µM | purified caspase-3, Z-DEVD-aminoluciferin luminescence, 60 min | shares compounds with SENP7 block | actives 60% (n = 6,200);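 active = mean inhibition above about 50%, limit read from the data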;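 also: plate controls were enzyme with DMSO for no effect and wells without caspase-3 for full effect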
Luc interf: counter-screen for SENP inhibitors: luminescence interference; shares compounds with SENP7 block; Pre-incubated SENP8/Z-RLRGG-aminoluciferin, luciferase luminescence interference; inhibition, % at 12.5 µM; actives 39% (n = 6,200); AID 488919;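 active = mean inhibition above about 50% when retested at one dose, limit read from the data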;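 also: plate controls were DMSO wells with completed reaction for no effect and substrate without enzyme for full effect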
Numbers without * were called inactive; i = inactive; nt = not tested or not shown. In the library only some 5% were active in any assay of this set; here they are far more common.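 The calls were made as follows, unless noted: active = mean inhibition above about 50% in the one-dose retest (limit read from the data); inactive = the rest.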

SMILES	SENP8 block-1	SENP8 block-2	SENP6 inh	AHR act	SENP7 block	EBI2 block	SENP8 confirm	SENP6 conf	SENP7 conf	Casp3 SENP sel	Luc interf
O=C(c1ccc(OC2CCN(CCO)CC2)cc1)N1CCCC1	7	0	-2	-2	-2	3	nt	nt	nt	nt	nt
CCOC(=O)c1ccc(NC(=O)c2ccnn2C)cc1	9	59*	68*	2	58*	9	6	11	14	6	7
O=C(Cc1ccc2ccccc2c1)NC(Cc1ccccc1)C(=O)O (configuration not stated)	12	nt	nt	nt	-9	-3	nt	nt	nt	nt	nt
Cc1ccc2c(c1)N(C(=O)CCC(=O)O)CCO2	6	3	2	1	13	-7	nt	nt	nt	nt	nt
O=c1c2ccccc2oc2cc(C#CC3(O)CCCCC3)ccc12	11	95*	98*	-8	99*	0	98*	99*	102*	94*	75*
CCCN(CC(=O)Nc1ccccc1C)C(=O)CSc1ccccc1C	5	-1	-11	0	4	1	nt	nt	nt	nt	nt
O=C(Nc1cccc([N+](=O)[O-])c1)c1cc2ccccc2cc1O	40	80*	87*	24	70*	-3	14	37	44	79*	4
O=C(c1ccccc1)c1coc2c1C(=O)c1ccccc1C2=O	52*	33	85*	15	18	-6	23	75*	48	14	15
O=c1c2ccccc2oc2cc(-c3ccc4cc[nH]c4c3)ccc12	i	-11	-23	-2	-13	3	nt	nt	nt	nt	nt
Oc1ccc(/C=N/NC(=S)N/N=C/c2ccc(O)cc2)cc1	-77	37	62*	9	26	-6	54*	52*	76*	85*	59*
Cc1ccc(-c2nc(-c3ccncc3)no2)cc1C	2	79*	85*	6	78*	-2	53*	58*	76*	66*	30
COc1ccc(-c2cc(C(=O)N3CCN(Cc4ccccc4)CC3)no2)cc1OC	2	5	5	-1	5	-18	nt	nt	nt	nt	nt
O=C(Nc1nc2c(s1)CCCC2)C1COc2ccccc2O1 (configuration not stated)	20	59*	67*	7	59*	1	75*	73*	92*	67*	32
Cc1ccc(C(=O)OCC(=O)c2c[nH]c3ccccc23)cc1S(=O)(=O)N1CCOCC1	-8	-12	-14	nt	4	-5	nt	nt	nt	nt	nt
Cc1ccc(-c2nc3ccc([N+](=O)[O-])cc3[nH]2)cc1	-2	66*	76*	0	73*	15	11	77*	96*	64*	50
Cc1sc(NC(=O)c2oc3ccccc3c2C)c(C#N)c1C	-266	8	-7	9	-2	-7	nt	nt	nt	nt	nt
COc1ccc(-c2nc3cc([N+](=O)[O-])ccc3o2)cc1	24	17	34	2	77*	3	31	36	50	59*	13
O=C(NCc1cccc(Cl)c1)c1ccc(CS(=O)Cc2ccc(Cl)cc2)o1 (configuration not stated)	14	-24	-1	1	-2	0	nt	nt	nt	nt	nt
O=C(Nc1c(-c2ccccc2)nc2ccccn12)c1ccco1	4	3	-12	-1	5	6	nt	nt	nt	nt	nt
O=C(Nc1ccncc1)c1cc2ccccc2cc1O	-6	96*	99*	37	93*	-35	85*	99*	102*	97*	45
Cc1c(C(=O)NC(C(C)C)C(C)C)cccc1[N+](=O)[O-]	12	-1	-5	-1	-4	2	nt	nt	nt	nt	nt
Cc1ccc(F)cc1NC(=O)CSc1n[nH]c(N)n1	6	-16	-15	-1	-19	4	nt	nt	nt	nt	nt
O=C(NCc1cccs1)C1Cc2c(-c3ccc(Cl)cc3)ccnc2O1 (configuration not stated)	22	nt	nt	nt	nt	-14	nt	nt	nt	nt	nt
COc1ccc(NC(=O)CSc2nnc(Cc3cccn3C)n2-c2ccc(C)cc2)cc1OC	6	-1	4	0	4	-8	nt	nt	nt	nt	nt
Cc1cc2c(cc1C)CN(c1ccccc1)C2	22	57*	59*	0	43	3	51*	39	79*	79*	70*
SMILES	SENP8 block-1	SENP8 block-2	SENP6 inh	AHR act	SENP7 block	EBI2 block	SENP8 confirm	SENP6 conf	SENP7 conf	Casp3 SENP sel	Luc interf
Cc1ccc(/C(N)=N/OC(=O)c2ccco2)cc1	13	89*	73*	-10	95*	3	76*	95*	102*	91*	68*
O=C(Nc1nc2ccccc2[nH]1)c1ccc(OC(F)F)cc1	3	89*	95*	-3	96*	10	81*	93*	101*	95*	62*
CCOC(=O)/C(C#N)=N\Nc1cc(Cl)ccc1OC	26	-4	-2	0	-4	1	nt	nt	nt	nt	nt
COc1ccc(CCN2CC(C(=O)NCCc3cn[nH]c3)CCC2=O)cc1 (configuration not stated)	5	-14	-7	3	-11	-5	nt	nt	nt	nt	nt
COc1cccc(NC(=O)c2ccccc2C(F)(F)F)c1	8	-5	-17	3	-12	8	nt	nt	nt	nt	nt
CSc1c(C#N)sc(=S)n1-c1ccc(C)cc1	8	0	-5	-1	-5	9	nt	nt	nt	nt	nt
O=C(O)COc1ccccc1/C=N/NC(=O)c1cc(-c2ccccc2)nc2ccccc12	-7	-8	5	16	6	9	nt	nt	nt	nt	nt
CN(C(=O)COc1ccc2ccc(=O)oc2c1)C1CCS(=O)(=O)C1 (configuration not stated)	-291	2	12	0	92*	-15	6	7	10	7	0
O=C(Nc1ccc(Cl)cc1)c1ccc2c(c1)OCO2	22	37	73*	-3	76*	-4	37	54*	88*	74*	18
CC(C)(C)NS(=O)(=O)c1ccc(NC(=S)NC(=O)C2CCC2)cc1	10	1	4	-1	-7	-4	nt	nt	nt	nt	nt
Cc1csc(NC(=O)c2cc(C)oc2C)n1	2	46	69*	8	59*	-12	64*	63*	89*	84*	65*
O=C(Nc1ccc(OC(F)F)c(Cl)c1)c1cccc(OC(F)F)c1	18	15	62*	-7	27	3	52*	48	76*	12	65*
COc1ccc(C(=O)COc2cccc(NC(=O)c3ccco3)c2)cc1	5	-6	-23	13	-11	3	nt	nt	nt	nt	nt

Assay outcomes from PubChem.
